Legend:
Conditions in all cases: concentration: 10 µM; 24 h
HCC1569 [1] = test: cell number relative to DMSO (% of DMSO); higher = more cells (less growth inhibition / toxicity)
Outline: (§1)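 Compounds were applied at 10 µM for 24 h at 37 °C, in triplicate, to HCC1569 and TDF cells. The cells were then fixed and stained for H1.0, and nuclei were counterstained with DAPI. Nuclear H1.0 intensity or cell number is reported relative to the plate control as a percent, taking the median of replicates. Smoothing for positional effects was applied to HCC1569 values only.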

TDF [2] = test: as above
Outline: as §1

TDF [3] = test: H1.0 immunofluorescence intensity relative to DMSO (% of DMSO); higher = stronger H1.0 induction, active = 120 or more
Outline: as §1

HCC1569 [4] = test: H1.0 immunofluorescence intensity relative to DMSO (% of DMSO); higher = stronger H1.0 induction, active = 140 or more
Outline: as §1
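For H1.0 immunofluorescence intensity relative to DMSO in this document: TDF is a line of transformed human dermal fibroblasts of mesenchymal origin.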
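For cell number relative to DMSO in this document: TDF denotes transformed human dermal fibroblasts of mesenchymal origin.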

| SMILES | cell number (HCC1569 [1]) | cell number (TDF [2]) | H1.0 immunofluorescence intensity (TDF [3]) | H1.0 immunofluorescence intensity (HCC1569 [4]) |
| --- | --- | --- | --- | --- |
| CCC1C(=O)OCC1Cc1cncn1C.O=[N+]([O-])O (stereo unspecified) [Pilocarpine nitrate] | 98 | 86.9 | 98.7 (inactive) | 107 (inactive) |
| O=C(Nc1ccc(Cl)cc1)Nc1cccc(-c2cccc(N3CCCC3)n2)c1 | 96 | 87.5 | 98.6 (inactive) | 114 (inactive) |
| CC1CCN(C(=O)CC#N)CC1N(C)c1ncnc2[nH]ccc12 (stereo unspecified) [Tasocitinib] | 110 | 110 | 89.1 (inactive) | 73.7 (inactive) |
| C#CCN1C(C)=C(C(=O)OC)C(c2cccc([N+](=O)[O-])c2)C(C(=O)OCC)=C1C (stereo unspecified) | 97.2 | 107 | 89.2 (inactive) | 103 (inactive) |
| CCCCCC=CCC=CC=CC=CC(SCC(NC(C)=O)C(=O)O)C(O)CCCC(=O)O (stereo unspecified) [N-Acetyl-leukotriene E4] | 103 | 102 | 92 (inactive) | 100 (inactive) |
| CN1CCc2cc3c(cc2C(=O)Cc2ccc4c(c2C1)OCO4)OCO3 [Protopine] | 99.4 | 108 | 97.6 (inactive) | 92.4 (inactive) |
| CN1CCc2cc(Cl)c(O)cc2C(c2ccccc2)C1.Cl (stereo unspecified) | 103 | 104 | 88.5 (inactive) | 94.6 (inactive) |
| COCc1c(C(C)C)nc(C(C)C)c(C=CC(O)CC(O)CC(=O)O)c1-c1ccc(F)cc1 (stereo unspecified) [Cerivastatin] | 97.3 | 39 | 166 (active) | 98.3 (inactive) |
| Cl.Cl.NCCC(=O)NCCc1cnc[nH]1 [Carcinine dihydrochloride] | 97.3 | 107 | 94.6 (inactive) | 88.5 (inactive) |
